Screening data deposited in PubChem by National Center for Advancing Translational Sciences (NCATS).
Hits are enriched below; roughly 19% of the tested compounds scored in any of these assays.
HT1080-NT tox = qHTS for induction of synthetic lethality in tumor cells producing 2HG: qHTS for the HT-1080-NT fibrosarcoma cell line | Potency, µM (series often up to 46.1 µM), without a hit: at the highest dose activity, negative = less viability, actives largely listed as cytotoxic | 1.6% of 360,000 active | HT-1080-NT fibrosarcoma viability, CellTiter-Glo ATP luminescence, 48 h;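 also: NT is the 2HG producing partner of a matched IDH1 knockdown line; potency is read from the fitted curve at half-maximal effect; 0% = DMSO-treated cells and -100% = media-only wells without cells; nearly all actives have a fitted effect of over 55% in size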
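HT-1080-NT; 750 cells/well; 5% FBS RPMI; 48 h compound, 37 degrees C; CellTiter-Glo luminescence; curve fitting and curve-class assignment.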
DT40 TDP1 no CPT = qHTS for Inhibitors of human tyrosyl-DNA phosphodiesterase 1 (TDP1): qHTS in cells in absence of CPT. DT40 Tdp1-/- hTDP1 cells, no CPT, ATP luminescence, 48 h. Potency, µM (top dose mostly 46.2 µM), for the others: at the highest dose activity change, negative = growth inhibition, actives largely listed as inhibitors. 15% of 420,000 active. AID 686978, 2013; also: potency is read from the fitted curve at half-maximal effect; nearly all actives have a fitted effect of over 55% in size
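Compound effects on proliferation are scored in DT40 Tdp1-/-;hTDP1 cells in the absence of CPT. ATP levels (CellTiter-Glo luminescence) are recorded after a ≥48 hr, 37 °C incubation.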
DT40 TDP1 CPT = qHTS for Inhibitors of human tyrosyl-DNA phosphodiesterase 1 (TDP1): qHTS in cells in presence of CPT | chicken DT40 Tdp1-/-;hTDP1 cells + 20 nM CPT, ATP luminescence, 48 h | Potency, µM (series often up to 46.2 µM), without a hit: at the top dose activity change, negative = growth inhibition, most hits filed as inhibitors | 12% of 420,000 active; also: potency is read from the fitted curve at half-maximal effect; nearly all actives have a fitted effect of over 55% in size
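Chicken DT40 Tdp1-/- cells complemented with human TDP1, 400 cells/well, exposed to compounds plus 20 nM camptothecin for at least 48 h at 37 C; viability read as ATP content by CellTiter-Glo luminescence.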
HT1080 IDH1KD tx = qHTS for induction of synthetic lethality in tumor cells producing 2HG: qHTS for the HT-1080-IDH1KD cell line. HT-1080 IDH1 knockdown viability, ATP luminescence, 48 h. 2% of 360,000 active. AID 686971, 2013. Potency, µM (top dose mostly 46.1 µM), for inactives: top-dose activity, negative = toxicity, most hits filed as cytotoxic;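 also: potency is read from the fitted curve at half-maximal effect; 0% = DMSO wells and -100% = cell-free medium wells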
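Viability of IDH1-knockdown HT-1080 fibrosarcoma cells was assessed by CellTiter-Glo after 48 h at 37 °C with titrated compound; concentration-effect curves were classified by fit quality and response size.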
IL-1B inflam inh = qHTS for Inhibitors of Inflammasome Signaling: IL-1-beta AlphaLISA Primary Screen; THP-1 LPS/ATP IL-1B secretion, AlphaLISA, 16 h; hits give low values; activity change, % at 57.5 µM; 4.7% of 360,000 active; AID 743279, 2014; in the data active = activity change below about -50%; inconclusive = mostly about -30% to -49%
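Secreted IL-1B measured by AlphaLISA bead assay after 16 h compound exposure of THP-1 cells; compounds (final up to 57.5 uM) added 1 h before LPS (250 ng/mL) and ATP (1.25 mM) stimulation; lower signal means less secretion.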
Numbers without * were called inactive; ? = inconclusive; nt = no result given; [ ] = dose if it differs, or a comment. Unless noted, calls follow the shape of the dose curve; as a rule, active = well fitted curve in the direction sought with a large enough effect; inconclusive = small, poorly fitted or top-dose-only effect, or another doubt; inactive = no such curve, though single readings can be large; an effect the other way counts as inactive or inconclusive. Unless noted, % is scaled to controls: 0 for no effect and ±100 for the full control effect.

SMILES	HT1080-NT tox	DT40 TDP1 no CPT	DT40 TDP1 CPT	HT1080 IDH1KD tx	IL-1B inflam inh
CCOc1ccc(/C=C2/SC(=S)N(n3c(C)ccc3C)C2=O)cc1	-16.9%	?	-26.1%	-18.5%	16.7
COc1cc(C(=O)NCCOc2cc(C)cc(C)c2)c(Br)c(OC)c1OC	?	?	16.4µM*	-21.0%[9.24 µM]	11.1
O=C(Nc1sc2c(c1C(=O)O)CCCCC2)c1ccccc1	-14.3%	?	?	-22.6%	30.5
COc1cccc(-c2nn(C)c3sc(C(=O)NCc4ccco4)cc23)c1	-21.4%	-27.3%	20.6µM*	?	-55.6*
CC(=O)Oc1ccc(C(=O)Nc2cccc(C(=O)c3cccc(NC(=O)c4ccc(OC(C)=O)cc4)c3)c2)cc1	?	23.1µM*	?	?	11.1
O=C(NCc1ccco1)c1cccc2c1C(=O)c1ccc(N3CCC(Cc4ccccc4)CC3)cc1S2(=O)=O	-0.1%	13µM*	13µM*	-2.2%	33.1
O=C(Nc1ccc(Br)cc1)c1ccccc1Br	16.0%	19.5%	-9.9%	9.2%	-56.5*
CCOC(=O)C1=C(CC)Nc2ccccc2N/C1=N\S(=O)(=O)c1ccc2ccccc2c1	18.4µM*	-14.7%	-19.3%	14.6µM*	36.7
COc1ccc(CN2C(=NC(=O)C3CCCO3)SC3CS(=O)(=O)CC32)cc1 (stereo unspecified)	-4.6%	1.4%	-3.1%	15.8%	11.9
O=C1NCCN1C(=O)N(c1ccccc1)c1ccccc1	3.4%	6.4%	3.8%	5.8%	0.0
CCN(CC)S(=O)(=O)c1ccc(NC(=O)CCc2c(C)nc3cc(-c4ccc(Cl)cc4)nn3c2C)cc1	nt	3.66µM*	4.61µM*	nt	nt
CN(C)CCN1CCN(C2CN(Cc3cn(Cc4ccccc4)nn3)S(=O)(=O)C2)CC1 (stereo unspecified)	14.5%	-5.7%	-9.9%	?	42.1
CN(c1ccc(C(=O)N/N=C/c2cccc([N+](=O)[O-])c2)cc1)S(=O)(=O)c1ccccc1	-21.1%	?	8.2µM*	?	-10.2
O=C(CCSc1nc(-c2ccco2)cc(C(F)(F)F)n1)N1CCCc2ccccc21	-17.7%	16.4µM*	?	-3.3%	29.1
CCOc1ccc(C(C)=O)cc1CSC(=N)N	-10.1%	20.6µM*	?	0.2%	3.6
CN(C)C(C(=O)NC1CCCCC1)c1ccc(Cl)cc1 (stereo unspecified)	-9.9%	?	-24.4%	-3.7%	-5.4
COc1ccc2cc(-c3cc(C(=O)OCC(=O)NC4CCS(=O)(=O)C4)c4ccccc4n3)ccc2c1 (stereo unspecified)	?	?	?	10.3µM*	-19.4
C=CCNC(=O)/C(C#N)=C/c1c(C)nn(-c2ccc(Cl)cc2)c1Cl	?	23.1µM*	?	?	-56.8*
Cc1ccc(OCC(=O)Nc2ccc3c(c2)OCO3)cc1C	6.4%	25.9µM*	-6.0%	-4.8%	-8.4
CC1CC(C)CN(C(=O)c2ccc(NC(=O)c3ccc(=O)[nH]c3)cc2)C1 (stereo unspecified)	-5.9%	-22.8%	0.0%	-3.9%	5.8
Nc1nnc(SCc2ccc(F)cc2)n1-c1ccccc1	5.8%	-7.7%	0.9%	-5.4%	-2.0
Cc1c(C(=O)NCCC2=CCCCC2)oc2ccc(S(=O)(=O)N3CCOCC3)cc12	-9.2%	20.6µM*	?	-28.2%	?
COc1cc(C(=O)NNC(=O)c2ccc(NC(C)=O)cc2)cc(OC)c1OC	27.2%	-13.6%	-8.6%	16.2%	-7.9
CN(C)C(=O)c1ccc(S(=O)(=O)NCc2ccccc2Cl)s1	nt	-28.2%	?	nt	nt
CCCCN(S(=O)(=O)c1ccccc1)S(=O)(=O)c1ccccc1	5.2%	?	-7.3%	-3.8%	-0.2
SMILES	HT1080-NT tox	DT40 TDP1 no CPT	DT40 TDP1 CPT	HT1080 IDH1KD tx	IL-1B inflam inh
CCCCC(=O)NNC(=S)NC(=O)CCC	-9.5%	?	?	-12.8%	-94.7*
Cc1ccc(NC(=O)CSc2nc(-c3cccs3)cc(C(F)(F)F)n2)cc1C	nt	5.8µM*	7.31µM*	nt	nt
Cn1nnc2cc(C(=O)NC3CCCCC3)ccc21	20.6%	-0.7%	4.7%	15.2%	29.8
CCOC(=O)c1cc(-c2ccc(Cl)cc2)nc2c1c(C)nn2CCC#N	2.7%	?	?	1.9%	?
Cc1ccc(-n2c(COc3ccccc3)nnc2SCC(=O)O)cc1	10.5%	-3.9%	-4.1%	-1.4%	-3.9
Cc1cc(OCC(=O)N2CCN(c3ccccc3)CC2)c2c(C)c(C)c(=O)oc2c1	13.9%	23.1%	-9.5%	-3.4%	2.8
CCOc1ccc(-c2cc3c(=O)n(Cc4nc(-c5cccc(OC)c5OC)oc4C)ccn3n2)cc1Cl	nt	-1.5%	-5.1%	nt	nt
Cc1cc(C(C)(C)C)ccc1OCCOCCN1CCCC1	-1.4%	?	?	-7.4%	-21.1
O=C(NCCc1csc(-c2cccc(F)c2)n1)C(=O)Nc1cc(F)ccc1F	nt	-16.2%	-14.0%	nt	nt
Cc1cnc(-n2ncc(C(=O)NC(C)(C)CO)c2-c2cccs2)nc1-c1ccc(F)cc1	nt	?	-10.2%[9.04 µM]	nt	nt
Cc1ccc(C(=O)OCC(=O)NC2CCCC(C)C2C)cc1S(=O)(=O)N1CCCCC1 (stereo unspecified)	-17.6%[9.24 µM]	?	20.6µM*	-2.7%	9.2
CCOC(=O)C1C(C(=O)OC)=C(c2ccc(OC)cc2)c2ccccc2N1S(=O)(=O)C(F)(F)F (stereo unspecified)	2.8%	16.4µM*	?	-1.1%	-20.2
CCc1ccccc1NC(=O)CSc1ncc2c(n1)-c1cc(Cl)ccc1N(Cc1ccccc1)S2(=O)=O	nt	-15.2%	-23.7%	nt	nt
O=C(c1ccncc1)N1CCC2(CC1)CN(c1ccncc1)C2	nt	-12.4%	1.7%	nt	nt
CCOC(=O)c1c(C)oc2nc(C)nc(NCC3CCN(Cc4ccc(F)cc4)CC3)c12	nt	?	-29.2%	nt	nt
Cc1ccccc1/C=C/C1=NCCN1	0.0%	-0.2%	-14.0%	-0.3%	-91.8*
Cc1cc(O)ccc1-c1ccc2nncn2c1	-5.0%	-1.3%	16.4µM*	19.5%	27.4
Cc1cc2c(c(=O)o1)C(C13C=CC(CC1)C3)C(C#N)=C(N)O2 (stereo unspecified)	7.6%	-4.3%	5.2%	2.9%	17.6
